Assay results from PubChem BioAssay (NCATS).
Inconclusive results are not listed. Calls of active or inactive are those of the source. Calls follow the shape of the dose curve; as a rule, active = well fitted inhibition curve with a large enough effect; inconclusive = small, poorly fitted or top-dose-only effect; inactive = flat fitted curve, though single readings scatter.

Assays:
[1] = test system: CRL-7250; assay: Cytotoxic Profiling of Annotated Libraries Using Quantitative High-Throughput Screening (AID 1296008); conditions: Five cell lines viability, CellTiter-Glo ATP luminescence, 48-72 h; max response: active compounds read low; as to max response: % is scaled to controls: 0 for no effect and ±100 for the full control effect
How it was run: (§1)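 Compounds were pin-transferred onto cells and incubated 48 or 72 hr at 37 degree Celsius, 95% humidity. CellTiter-Glo was added, plates sat 10 min at room temperature, then ATP-coupled luminescence was imaged as the viability read-out.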

[2] = test system: HEK293; assay: as above; conditions: Five cell lines viability, CellTiter-Glo ATP luminescence, 48-72 h; max response: active compounds read low
How it was run: as §1

[3] = test system: HaCat; assay: as above; conditions: Five cell lines viability, CellTiter-Glo ATP luminescence, 48-72 h; max response: active compounds read low
How it was run: as §1

[4] = test system: KB-3-1; assay: as above; conditions: Five cell lines viability, CellTiter-Glo ATP luminescence, 48-72 h; max response: active compounds read low
How it was run: as §1

[5] = test system: NIH3T3; assay: as above; conditions: Five cell lines viability, CellTiter-Glo ATP luminescence, 48-72 h; max response: active compounds read low
How it was run: as §1

[6] = test system: HACAT; assay: qHTS assay to identify novel small-molecules to repurpose for Merkel cell carcinoma treatment (AID 1296009); conditions: MCC and control cell lines, CellTiter-Glo viability, 72 h; at 44.8 µM (top of the series) unless noted
How it was run: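 Luminescence from CellTiter-Glo, read 10 min after addition at room temperature, reported viability following a 72 hr, 37 degree celsius treatment with NPC or MIPE compounds in titration; values normalized to plate controls.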

Measured: max response
Also: nearly all actives have a fitted effect of over 60% in size.

CC1(C)CC[C@]2(C(=O)O)CC[C@]3(C)C(=CCC4[C@@]5(C)CC[C@H](O)C(C)(C)C5CC[C@]43C)C2C1 (stereo partly drawn)
inactive: [1] | [2] -9.46% | [3] | [4] 2.08% | [5] -3.2% | [6] inactive [at 17.4 µM]

COc1cc(/C=C/C(=O)O)ccc1O[C@@H]1O[C@H](CO)[C@@H](O)[C@H](O)[C@H]1O[C@@H]1OC[C@](O)(CO)[C@H]1O
inactive: [1] | [2] -3.47% | [3] | [4] 0.854% | [5] | [6] inactive [at 17.4 µM]

COC1CC(O[C@H]2CC[C@@]3(C)C(=CC[C@]4(O)C3[C@H](O)[C@@H](O)[C@]3(C)[C@@H]([C@H](C)O)CC[C@@]34O)C2)OC(C)C1OC1CC(OC)C(OC2CC(OC)C(OC3OC(C)C(OC4OC(CO)C(O)C(O)C4O)C(OC)C3O)C(C)O2)C(C)O1 (stereo partly drawn)
inactive: [1] -21.7% | [2] -82.7% | [3] | [4] 2.22% | [5] -54.6% | [6] inactive [at 9.27 µM]

COC(=O)C1=CO[C@@H](O[C@@H]2O[C@H](CO)[C@@H](O)[C@H](O)[C@H]2O)[C@H]2[C@@H]1[C@H](O)[C@H](O)[C@]2(C)O
inactive: [1] -3.33% | [2] 1.23% | [3] | [4] 1.73% | [5] 2.04% | [6] inactive [at 17.4 µM]

C[C@H]1[C@H](C)CC[C@]2(C(=O)O)CC[C@]3(C(=O)O)C(=CCC4[C@@]5(C)CC[C@H](O[C@@H]6O[C@@H](C)[C@H](O)[C@@H](O)[C@H]6O)C(C)(C)C5CC[C@]43C)[C@H]12 (stereo partly drawn)
inactive: [1] | [2] -0.583% | [3] | [4] -0.753% | [5] 4.82% | [6] inactive [at 17.4 µM]

CC1(C)CC[C@]2(C(=O)O)[C@H](O)C[C@]3(C)C(=CCC4[C@@]5(C)CC[C@H](O[C@@H]6OC[C@@H](O)[C@H](O)[C@H]6O)[C@@](C)(C(=O)O)C5CC[C@]43C)[C@@H]2C1 (stereo partly drawn)
inactive: [1] -5.63% | [2] 0.0666% | [3] | [4] 9.63% | [5] 0.796% | [6] inactive [at 17.4 µM]

CC1(C)[C@H]2C[C@H](C/C=C\CCCC(=O)O)[C@@H](NC(=O)c3csc4ccc(O)cc34)[C@@H]1C2
inactive: [1] -1.76% | [2] 4.16% | [3] | [4] | [5] | [6]

CC1CC(=O)[C@]2(O)C(C(=O)OCCc3ccc(O)cc3)=CO[C@@H](O[C@@H]3O[C@H](CO)[C@@H](O)[C@H](O)[C@H]3O)[C@H]12 (stereo partly drawn)
inactive: [1] -11.7% | [2] -6.36% | [3] | [4] | [5] -59.3% | [6] inactive [at 17.4 µM]

C=C(C)[C@@]1(O)C[C@@]2(C)C(=CC1=O)CC[C@@H](O)[C@@H]2C
inactive: [1] 3.28% | [2] 4.61% | [3] | [4] -1.96% | [5] | [6]

CCCCNc1nc(N)c2[nH]c(=O)n(Cc3ccc(OCCN(C)C)nc3)c2n1
inactive: [1] -6.94% | [2] -20.1% | [3] | [4] | [5] inactive; activator | [6]

CC1=C2CC(O)(C(C)(C)O)C(O[C@@H]3O[C@H](CO)[C@@H](O)[C@H](O)[C@H]3O)CC(C)C2CC1=O (stereo partly drawn)
inactive: [1] 2.9% | [2] -24.8% | [3] | [4] 7.73% | [5] | [6] inactive [at 17.4 µM]

CC(NC(=O)c1ccccc1N)C(=O)O (stereo not drawn)
inactive: [1] 2.02% | [2] 4.67% | [3] | [4] 9.06% | [5] 0.106% | [6]

COc1cc2c(c(O)c1OC/C=C(\C)CC/C=C(/C)CCC=C(C)C)CN(C(CCC(=O)O)C(=O)O)C2=O (stereo not drawn)
inactive: [1] | [2] 2.31% | [3] | [4] 3.38% | [5] -3.47% | [6] inactive [at 17.4 µM]

COc1ccc(C2(O)c3ccccc3NC(=O)C2OC)cc1 (stereo not drawn)
inactive: [1] -6.47% | [2] 1.57% | [3] | [4] 5.23% | [5] | [6]

C[C@@H]1O[C@@H](O[C@@H]2\C=C/C=C\C=C/C=C\C[C@H](C)OC(=O)/C=C\[C@H]3O[C@@H]3C[C@H](O)C[C@]3(O)C[C@@H](O)[C@@H](C(=O)O)[C@H](C2)O3)[C@H](O)[C@H](N)[C@@H]1O
inactive: [1] 3.44% | [2] 3.56% | [3] | [4] | [5] 3.56% | [6]

NC[C@@H]1O[C@@H](O[C@@H]2[C@@H](O[C@@H]3O[C@H](CO)[C@@H](O)[C@H]3O)[C@H](O)[C@@H](N)C[C@H]2N)[C@@H](N)[C@H](O)[C@H]1O
inactive: [1] | [2] -4.01% | [3] | [4] | [5] | [6] inactive [at 9.27 µM]

COc1cc(C(O)C2COC(c3ccc(OC4OC(CO)C(O)C(O)C4O)c(OC)c3)C2CO)ccc1O (stereo not drawn)
inactive: [1] -6.83% | [2] -1.12% | [3] | [4] 8.83% | [5] -19.8% | [6] inactive [at 17.4 µM]

COC(=O)c1c(CC=C(C)C)c(OC2OC(CO)C(O)C(O)C2O)c2ccccc2c1OC1OC(CO)C(O)C(O)C1O (stereo not drawn)
inactive: [1] | [2] -10.1% | [3] | [4] | [5] | [6] inactive [at 17.4 µM]

CCC[C@H](N[C@@H](C)C(=O)N1[C@H](C(=O)O)C[C@@H]2CCCC[C@@H]21)C(=O)O
inactive: [1] -2.24% | [2] 3.79% | [3] | [4] -5.15% | [5] -10.2% | [6]

CC1(C)COC(=O)[C@@H]1O[C@@H]1O[C@H](CO)[C@@H](O)[C@H](O)[C@H]1O
inactive: [1] 4.71% | [2] 0.945% | [3] | [4] | [5] 0.729% | [6]

CC(=O)/C=C/C1(O)C(C)CC(O[C@@H]2O[C@H](CO)[C@@H](O)[C@H](O)[C@H]2O)CC1(C)C (stereo partly drawn)
inactive: [1] | [2] 1.81% | [3] | [4] | [5] -2.62% | [6] inactive [at 17.4 µM]

CC1=C(C(=O)OC2OC(COC3OC(CO)C(O)C(O)C3O)C(O)C(O)C2O)C(C)(C)CCC1 (stereo not drawn)
inactive: [1] -6.15% | [2] 1.47% | [3] | [4] | [5] 0.403% | [6] inactive [at 17.4 µM]

On1ncc(C2CCNCC2)c1-c1cccc(-c2ccccc2)c1
inactive: [1] | [2] -1.77% | [3] | [4] 8.99% | [5] 1.04% | [6]
